Growth data for 26 molecules are collected here from PubChem BioAssay (NCI).

Molecules are shown by their SMILES. Compounds without any hit were thinned out: in the full panel of roughly 83,000, 20% have a hit.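 Cell lines were cultured in 96-well plates, exposed to a single compound concentration, and assessed for percent growth 48 hours later.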 A number with no mark means an inactive call. The source made the active and inactive calls. How the source made its calls: active means growth percent below 10; inactive means the rest.

This assay has as its system OVCAR-5 ovarian. The experiment in a line: NCI-60 one-dose screen, 48 h (100 = growth as untreated, 0 = no growth, -100 = all killed). The conditions noted are these: 10 µM unless noted.
As to `CC(=O)Nc1ccc(S(=O)(=O)N2C(=O)CCC2C(=O)Nc2ccc(Br)cc2)cc1` (stereo unspecified), the growth is 77.5%. Regarding `O=C(O)c1ccc(-n2c(=O)c3ccccc3c3ccccc3c2=O)cc1`, the growth is 99.6%. Turning to `CS(=O)(=O)N(c1cc(-c2ccc3ncnc(Nc4cccc(Cl)c4)c3c2)cnc1Cl)S(C)(=O)=O`, the growth is 12.1%. For the molecule `CN(C)c1ncc(-c2ccc(C(F)(F)F)cc2)c(NC2CCCCCC2)n1`, the growth is 87.3%.

As to `O=S(=O)(NCCNc1cc(-c2cn(-c3ccccc3)nc2-c2ccccc2)ccn1)c1cccc2ccccc12`, the growth was 74.4%. As to `CC/C=C\C[C@H](O)C/C=C1/C(=O)C(Cl)=C[C@@H]1C/C=C\CCCC(=O)O`, the growth was 97.1%. On to `CC[C@H](C)[C@@H]1NC(=O)[C@H]([C@@H](C)O)NC(=O)C(Cc2ccccc2)NC(=O)[C@@H]2CCCN2C(=O)C(C(C)C)NC(=O)C(Cc2ccccc2)NC(=O)CNC(=O)[C@@H]2CCCN2C1=O` (stereo partly specified), for which the growth is 89.9%. Then `O=C(Nc1cc(C(F)(F)F)cc(C(F)(F)F)c1)Nc1ccc(OCc2nnc(-c3ccc(Cl)cc3)o2)c(F)c1`, with -5.15% (active); and `Oc1ccc(N=Cc2ccccc2)cc1`, with 104%. For `Nc1ccccc1C#C/C=C\C#Cc1cccc(O)c1`, the growth was 62.6%. In the case of `CCn1cc(C(=O)O)c(=O)c2cc(F)c(N3CCN(S(=O)(=O)c4ccc(Cl)cc4Cl)CC3)cc21`, the growth is 7.92% (active). In the case of `COc1cc(CNC(=O)CSc2nc3ccccc3c(=O)n2Cc2cc(OC)c(OC)c(OC)c2)cc(OC)c1OC` it was 102%. As for `COc1cc(CCn2nnc3c(NCCCCO)ncnc32)cc(OC)c1`, the growth is 121%. With `C/C(=C\c1csc(C)n1)[C@@H]1C[C@@H]2O[C@]2(C)CCC[C@H](C)[C@H](O)[C@@H](C)C(=O)C(C)(C)[C@@H](O)CC(=O)N1`, the growth was -6.81% (active).

For the molecule `COc1ccc(S(=O)(=O)N2CCN(c3cc4c(cc3F)c(=O)c(C(=O)O)cn4C3CC3)CC2)c(OC)c1`, the growth was 110%.

For `CC[C@]1(O)C[C@@H]2CN(Cc3c([nH]c4ccccc34)[C@@](C(=O)OC)(c3cc4c(cc3OC)N(C)[C@H]3[C@@](O)(C(=O)OC)[C@H](OC(C)=O)[C@]5(CC)[C@@H]6C[C@@H]6CN6CC[C@]43[C@@H]65)C2)C1`, the growth was 51%. As to `COC1=CC(c2ccc[nH]2)=N/C1=C\c1[nH]c(C)c(C(=O)CCCCC(=O)Oc2ccc3c(c2)CCC2C3CC[C@]3(C)[C@@H](O)CC[C@@H]23)c1C` (stereo partly specified), the growth was 65.6%. In the case of `N#Cc1ncc(-c2ccc(F)c(F)c2F)c(NC2CCCCCC2)n1`, the growth is 94.2%. In the case of `O=C(O)c1cn(C2CC2)c2cc(N3CCN(S(=O)(=O)c4ccc(Cl)c(Cl)c4)CC3)c(F)cc2c1=O` it was 12.5%. For the molecule `CCCCCCCCCCCCOB(OCCCCCCCCCCCC)OCCCCCCCCCCCC`, the growth is 110%.

As for `CNC(C)=O`, the growth was 95.8%.

Consider `COc1cc2nc(N3CCC[C@@H](NC4=CC(=O)c5ccccc5C4=O)C3)nc(N)c2cc1OC`, for which the growth was 110%. As to `COC(=O)[C@H]1[C@H](OC)[C@@H](OC(=O)/C=C/c2ccncc2)CC2CN3CCc4c([nH]c5cc(OC)ccc45)[C@@H]3C[C@@H]21` (stereo partly specified), the growth is 106%. Consider `Clc1nc(-c2cccnc2)nc2sc3c(c12)CCCCCC3`, for which the growth was 102%. Then `O=c1oc2cc(OS(=O)(=O)c3ccc(F)cc3)ccc2c2c1CCCCC2`, with 66.2%; and `CC(=O)C1CCC(C)=CC1=O` (stereo unspecified), with 103%.
